From PubChem
Tau fluor counter: Counterscreen qHTS for Inhibitors of Tau Fibril Formation, Fluorescence Polarization; AID 1463, 2008; tau K18 P301L Alexa594 fluorescence, heparin fibrillization; 280,000 compounds, 0.93% hits; Potency, µM (series often up to 57.7 µM), inactives show at the top dose activity change, negative = decrease; also: nearly all actives have a fitted effect of over 55% in size
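Human tau K18 P301L (15 uM unlabeled, 0.24 uM Alexa 594-labeled) in 100 mM sodium acetate pH 7 with 20 uM heparin, 6 hr at 37 C. ThT 30 uM added, 1 hr ambient; Alexa 594 FP and total fluorescence read at 555/632 nm.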
TR SRC2 fluor cs: Total Fluorescence Counterscreen for Inhibitors of the Interaction of Thyroid Hormone Receptor and Steroid Receptor Coregulator 2 | Potency, µM (highest dose often 106 µM), for inactives: at the highest dose fluorescence change, negative = quenching | TRb/SRC2 Texas Red total fluorescence interference | AID 1479, 2009 | 280,000 compounds, 0.29% hits; active = well fitted curve in either direction with a large enough effect; inconclusive = small, poorly fitted or top-dose-only effect
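Flags fluorescent or light-absorbing compounds by total fluorescence, S + 2P, at 555 nm excitation and 632 nm emission. Mixture: 20 nM Texas Red SRC2 peptide, 0.6 uM human TRb LBD, 1 uM T3, 5% DMSO; compound exposure 5 h at ambient temperature.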
Tau FP inhib: qHTS for Inhibitors of Tau Fibril Formation, Fluorescence Polarization | Microtubule-associated protein tau (Homo sapiens), P10636 | K18 P301L tau heparin fibrillization, Alexa594 FP, 6 h | Potency, µM (doses to about 57.7 µM), without a hit: top-dose activity, negative = inhibition, most hits filed as inhibitors | 280,000 compounds, 0.39% hits | AID 1468, 2008; also: nearly all actives have a fitted effect of over 55% in size
Target sequence (P10636 561-689 P618L limits assumed): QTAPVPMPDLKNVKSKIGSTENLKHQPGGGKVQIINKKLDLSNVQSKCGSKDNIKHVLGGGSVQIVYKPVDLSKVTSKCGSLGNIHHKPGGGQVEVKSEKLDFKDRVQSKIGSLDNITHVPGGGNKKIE
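Compound effects on tau fibrillization are measured by Alexa 594 fluorescence polarization (ex 555, em 632 nm). K18 P301L tau is used at 15 uM with 0.24 uM labeled tracer, and 20 uM heparin induces aggregation over 6 hr at 37 C.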
KDM4E inh: qHTS Assay for Inhibitors of Human Jumonji Domain Containing 2E (JMJD2E); Lysine-specific demethylase 4E (Homo sapiens), B2RXH2; JMJD2E catalytic domain, FDH-coupled NADH fluorescence (FDH is formaldehyde dehydrogenase); Potency, µM (series often up to 57.1 µM), inactives show at the top dose activity change, negative = inhibition, usual class: inhibitors; 230,000 compounds, 1.6% hits; AID 2147, 2009; active = well fitted inhibition curve with a large enough effect, not every such curve was filed as active; inconclusive = small, poorly fitted or top-dose-only effect, or another doubt; inactive = no such curve, though single readings can be large or run the other way;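 also: 0% = wells with enzyme and -100% = buffer wells without enzyme; nearly all actives have a fitted effect of over 50% in size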
Tau ThT inhib: qHTS for Inhibitors of Tau Fibril Formation, Thioflavin T Binding; recombinant tau K18 P301L (four-repeat tau fragment), heparin-induced fibrillization, ThT fluorescence; Potency, µM (doses to about 57.4 µM), inactives show top-dose activity, negative = inhibition, usual class: inhibitors; Microtubule-associated protein tau (Homo sapiens), P10636; 270,000 compounds, 2.1% hits; also: nearly all actives have a fitted effect of over 55% in size
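Recombinant human tau K18 fragment […] carrying P301L, 15 uM unlabeled plus 0.24 uM Alexa 594-labeled, was fibrillized with 20 uM heparin in 100 mM sodium acetate pH 7 for 6 hr at 37 C; 30 uM ThT fluorescence read after 1 hr.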
TRb SRC2 PPI: qHTS for Inhibitors of the Interaction of Thyroid Hormone Receptor and Steroid Receptor Coregulator 2 | Thyroid hormone receptor beta (Homo sapiens), P10828 | Potency, µM (doses to about 106 µM), without a hit: top-dose activity change, negative = inhibition, hits mostly inhibitors | 280,000 compounds, 0.065% hits | TRbeta-SRC2 peptide binding, fluorescence polarization; receptor liganded with 1 µM T3 | AID 1469, 2008;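 also: plate controls were bound peptide for no effect and peptide without receptor for full effect; nearly all actives have a fitted effect of over 50% in size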
Target sequence (P10828 whole entry, looked up): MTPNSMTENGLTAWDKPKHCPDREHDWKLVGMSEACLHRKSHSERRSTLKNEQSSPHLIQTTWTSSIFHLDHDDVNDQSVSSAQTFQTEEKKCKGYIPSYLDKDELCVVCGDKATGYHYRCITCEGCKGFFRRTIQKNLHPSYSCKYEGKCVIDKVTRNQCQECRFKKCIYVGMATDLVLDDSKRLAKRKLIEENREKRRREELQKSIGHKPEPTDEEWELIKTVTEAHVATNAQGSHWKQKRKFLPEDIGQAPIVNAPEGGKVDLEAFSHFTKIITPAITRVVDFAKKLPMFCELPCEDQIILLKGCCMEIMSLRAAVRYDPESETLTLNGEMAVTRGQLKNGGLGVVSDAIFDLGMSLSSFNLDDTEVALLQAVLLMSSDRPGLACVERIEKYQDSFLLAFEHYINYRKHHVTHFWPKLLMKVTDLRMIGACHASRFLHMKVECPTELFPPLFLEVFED
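Quantitative HTS by FP: 0.6 uM TRb LBD, 20 nM labeled SRC2 20-mer, 1 uM T3, 5% DMSO; 5 hr ambient incubation; % activity per concentration and potencies from concentration series.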
Active calls of the source: *; i = inactive; ? = inconclusive; . = not tested or not shown; [ ] = remark or other dose. The list is not random: actives were taken first. Their share in the collection is about 3.5%. Unless noted, calls follow the shape of the dose curve; as a rule, active = well fitted curve in the direction sought with a large enough effect; inconclusive = small, poorly fitted or top-dose-only effect, or another doubt; inactive = no such curve, though single readings can be large; an effect the other way counts as inactive or inconclusive. Unless noted, % is scaled to controls: 0 for no effect and ±100 for the full control effect; potency is read from the fitted curve at half-maximal effect.

SMILES	Tau fluor counter	TR SRC2 fluor cs	Tau FP inhib	KDM4E inh	Tau ThT inhib	TRb SRC2 PPI
O=C(Nc1ccc(Oc2ccc(NC(=O)Nc3ccc([N+](=O)[O-])cc3)cc2)cc1)Nc1ccc([N+](=O)[O-])cc1	4.5µM*[quencher]	-4%	25µM*	-3%	6.3µM*	-7%
CCOC(=O)c1c(C)oc2c1c(C=NCc1ccccn1)c(O)c1ccccc12	?	0%	-8%	4µM*	13µM*	0%
CCOc1cccc(C2c3c(oc4ccc(F)cc4c3=O)C(=O)N2c2cc(C)ccn2)c1 (stereo unspecified)	-26%	7%	-16%	.	-12%	8%
Cn1cnc2c(NC3CCCC3)ncnc21	1%	3%	-6%	-3%	-1%	7%
CCc1cccc(NC(=O)c2ccc3c(c2)N(Cc2cccc(Cl)c2)C(=O)c2ccccc2S3=O)c1 (stereo unspecified)	-29%	-1%	?	.	-10%	-1%
COc1ccc(Nc2cc(C(=O)NCc3ccccc3)c3ccccc3n2)c(OC)c1	7.9µM*[quencher]	2%	?	.	?	-1%
CC1=NN(c2ccc(C(=O)O)cc2)C(=O)/C1=C\c1ccc(OC(=O)c2cccs2)cc1	8%	-9%	?	3.2µM*	?	-16%
Cc1cc(C)nc(N2CCC(C(=O)NCC3CCCCC3)CC2)n1	6%	0%	-2%	-1%	7%	-3%
CCOc1ccccc1N1CC(C(=O)N2CCc3ccccc32)CC1=O (stereo unspecified)	-3%	1%	0%	5%	-6%	0%
Cc1cccc(C2NC(=O)c3c(sc(C)c3C)N2)c1O (stereo unspecified)	-14%	-1%	-10%	-27%	16µM*	-10%
COc1ccccc1N1CCN(/N=C/c2cc([N+](=O)[O-])ccc2Cl)CC1	-29%	3%	12%	-2%	-13%	3%
O=C(/C=C/c1ccc(-c2ccccc2[N+](=O)[O-])o1)c1ccc(F)cc1	-20%	-4%	-3%	-6%	?	-12%
COc1ccccc1/C=C/C=N/NC(=O)c1ccc(=O)n(C)c1	-2%	1%	-4%	?	-5%	-8%
COC(=O)c1cc2oc3ccccc3c2n1CC(=O)Nc1ccc(C)c(F)c1	-18%	1%	?	.	10%	0%
O=C(NCCc1ccccc1)c1c[nH]c2ccc(S(=O)(=O)Nc3ccccc3F)cc2c1=O	?	-1%	13µM*	.	-6%	0%
OCCN1CCN(Cc2cc(Cl)c3cccnc3c2O)CC1	-29%	1%	?	22µM*	?	10%
CCCC(C)C(=O)Nc1nc(C)c(-c2csc(Nc3cc(OC)ccc3OC)n2)s1 (stereo unspecified)	8.9µM*[quencher]	-2%	?	?	?	-4%
COc1cc(-c2nc(SCC(=O)Nc3ccc4c(c3)OCO4)c(-c3ccccc3)[nH]2)cc(OC)c1OC	5.6µM*[quencher]	-2%	2%	.	?	2%
CCN(CC)S(=O)(=O)c1cc(Br)c(C)cc1OC	-7%	-1%	-8%	7%	0%	-1%
C(=C\CSc1ncn[nH]1)/CSc1ncn[nH]1	-10%	-3%	-3%	-12%	-9%	-1%
COC(=O)c1c(NC(=O)C2SC(=NC3CCCCC3)C(C(N)=O)=C2N)sc2c1CCCC2 (stereo unspecified)	16µM*[quencher]	-1%	?	?	?	-4%
CC[C@@H]1C(c2cccc(C)c2)=NN(c2ccc(Br)cc2)[C@H]1C(=O)N1CCOC1=O	8.9µM*[quencher]	-4%	-14%	.	?	3%
C=CCn1c(O)c(C2=c3ccccc3=NC2=O)sc1=Nc1ccc(O)cc1	13µM*[quencher]	-2%	?	-19%	13µM*	3%
Cc1ccc(CNC(=O)C2CNc3cc(C)ccc3O2)cc1 (stereo unspecified)	-13%	-4%	8%	-2%	-9%	-4%
CCN1CCN(Cc2ccc(NC(=O)c3cc(NC(=O)c4cnn(-c5ccccc5)c4N)cc(OC)c3)cc2C(F)(F)F)CC1	?	0%	?	8%	6%	11%
SMILES	Tau fluor counter	TR SRC2 fluor cs	Tau FP inhib	KDM4E inh	Tau ThT inhib	TRb SRC2 PPI
Cc1ccc(C2=Nc3ccccc3N=C(c3ccc(F)cc3)C2)c(O)c1	-8%	6%	-3%	.	4%	-3%
CC1(C)C(=O)OC(c2cccc([N+](=O)[O-])c2)C2(CCCCC2)C1=O (stereo unspecified)	-2%	-4%	-1%	-5%	1%	-9%
CN(C)c1ccc(NC(=O)c2ccc(COc3cccc(Cl)c3)o2)cc1	?	-7%	?	-12%	11µM*	3%
CC(C)C(=O)NC(c1ccc([N+](=O)[O-])cc1)c1c(O)ccc2ccccc12 (stereo unspecified)	?	-2%	?	-28%	20µM*	1%
CC1=C(C(=O)c2ccccc2)C(c2ccc(N3CCOCC3)cc2)NC(=O)N1 (stereo unspecified)	-6%	0%	1%	-9%	25µM*	-2%
O=C(O)c1cccc(NS(=O)(=O)/C=C/c2ccccc2)c1	0%	3%	8%	-2%	-4%	0%
COc1cc(NC(=O)Nc2ccccc2)c(OC)cc1NC(=O)CN1CCCCC1	28µM*[quencher]	-1%	?	1%	?	-4%
COc1ccc(NC(=O)c2ccc(NC(=O)N3CCSc4ncccc43)cc2)cc1	7%	1%	0%	.	-10%	7%
Cc1nc(SCC(=O)NC(C)(C)C)c2c(-c3cccs3)csc2n1	-7%	-1%	2%	1%	-11%	1%
COc1ccc(C(=O)N/N=C/c2cc3ccccc3[nH]c2=S)cc1	?	-9%	-7%	?	4µM*	-1%
Oc1ccc(/C=N/Nc2cc(N3CCOCC3)nc(N3CCOCC3)n2)cc1O	?	-13%	-5%	28µM*	?	9%
CCCCSc1nnc2[nH]c(=O)cc(C)n12	-12%	-1%	-14%	.	-6%	-2%
COc1ccc(CNC(=O)CCNS(=O)(=O)c2ccc3c(c2)CCCC(=O)N3)cc1	-7%	?	-9%	.	-3%	-5%
O=C(NCc1ccc(F)cc1)C1CCCN(c2ncnc3onc(-c4ccc(F)cc4)c23)C1 (stereo unspecified)	-15%	16µM*[quencher]	-14%	.	6%	-28%
COc1ccc(CC(=O)Nc2c3c(nn2-c2cccc(C)c2C)CS(=O)(=O)C3)cc1	-11%	-4%	-1%	-18%	-12%	-23%
COCCCN(C(=S)NC(=O)C(C)(C)C)c1c(N)n(Cc2ccccc2)c(=O)[nH]c1=O	-12%	-2%	-9%	-17%	?	9%
CC(=O)Nc1ccc(S(=O)(=O)NC2=NCN(C(C)C)CN2)cc1	-12%	13µM*[quencher]	0%	.	-5%	-4%
